# Source: PubChem BioAssay (EPA / NIEHS)
# Inconclusive results are not listed. The source made the active and inactive calls. The calls were made as follows, unless noted: active = hit-call score of the fitted dose curve at least 0.9, where 1 is the maximum; inconclusive = response in the unintended direction; inactive = score below 0.9.
# Read-out: not listed separately
# Test: CEETOX_H295R_11DCORT_noMTC: CeeTox H295R High-throughput Steroidogenesis Assay for 11-Deoxycortisol (11DCORT), maximum tolerated concentration (MTC) filtered results only (AID 2283911; active = hit-call score of the fitted dose curve at least 0.9, where 1 is the maximum; inactive = score below 0.9)
# Details: actives raise or lower the signal
# In short: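 Forskolin-primed (10 uM, 48 h) H295R adrenal cells are dosed for 48 h at 0.1% DMSO; medium 11-deoxycortisol is quantified by LC-MS/MS against a 7-point standard curve, with activity fitted in both directions versus DMSO.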
row,Structure (SMILES),outcome
1,Oc1c(Cl)c(Cl)c(Cl)c(Cl)c1Cl,inactive
2,CCCCCCOC(=O)c1ccccc1C(=O)OCCCCCC,inactive
3,O=C(O)C(F)(F)C(F)(F)C(F)(F)C(F)(F)C(F)(F)C(F)(F)C(F)(F)C(F)(F)C(F)(F)F,inactive

# Read-out: not listed separately
# Test: CEETOX_H295R_OHPREG_noMTC: CeeTox H295R High-throughput Steroidogenesis Assay for OH-Pregnenolone (OHPREG), maximum tolerated concentration (MTC) filtered results only (AID 2283912; active = hit-call score of the fitted dose curve at least 0.9, where 1 is the maximum; inactive = score below 0.9)
# Details: actives raise or lower the signal
# In short: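 Readout is HPLC-MS/MS quantification of 17alpha-hydroxypregnenolone released by forskolin-stimulated H295R cells over 48 h of chemical exposure, DMSO as baseline.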
row,Structure (SMILES),outcome
1,Oc1c(Cl)c(Cl)c(Cl)c(Cl)c1Cl,inactive
2,CCCCCCOC(=O)c1ccccc1C(=O)OCCCCCC,inactive
3,O=C(O)C(F)(F)C(F)(F)C(F)(F)C(F)(F)C(F)(F)C(F)(F)C(F)(F)C(F)(F)C(F)(F)F,inactive
4,CCCCCCCCOC(=O)c1ccccc1C(=O)OCCCCCCCC,inactive

# Read-out: not listed separately
# Test: CEETOX_H295R_OHPROG_noMTC: CeeTox H295R High-throughput Steroidogenesis Assay for OH-Progesterone (OHPROG), maximum tolerated concentration (MTC) filtered results only (AID 2283914; active = hit-call score of the fitted dose curve at least 0.9, where 1 is the maximum; inactive = score below 0.9)
# Details: actives raise or lower the signal
# In short: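 Analysis uses all tested concentrations, without maximum-tolerated-concentration screening by MTT. H295R cells, forskolin-primed (10 uM, 48 h), receive chemical for 48 h; hormone in medium measured by HPLC-MS/MS, with bidirectional curve fitting against DMSO.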
row,Structure (SMILES),outcome
1,Oc1c(Cl)c(Cl)c(Cl)c(Cl)c1Cl,inactive
2,CCCCCCOC(=O)c1ccccc1C(=O)OCCCCCC,inactive
3,O=C(O)C(F)(F)C(F)(F)C(F)(F)C(F)(F)C(F)(F)C(F)(F)C(F)(F)C(F)(F)C(F)(F)F,inactive
4,CCCCCCCCOC(=O)c1ccccc1C(=O)OCCCCCCCC,inactive

# Read-out: not listed separately
# Test: CEETOX_H295R_CORTISOL_noMTC: CeeTox H295R High-throughput Steroidogenesis Assay for Cortisol, maximum tolerated concentration (MTC) filtered results only (AID 2283916; active = hit-call score of the fitted dose curve at least 0.9, where 1 is the maximum; inactive = score below 0.9)
# Details: actives raise or lower the signal
# In short: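 H295R adrenal cells were pre-stimulated 48 h with 10 uM forskolin, then exposed 48 h to test chemical in 0.1% DMSO. Medium cortisol was measured by MTBE extraction and HPLC-MS/MS; bidirectional fit versus DMSO, concentrations not MTC-filtered.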
row,Structure (SMILES),outcome
1,Oc1c(Cl)c(Cl)c(Cl)c(Cl)c1Cl,inactive
2,CCCCCCOC(=O)c1ccccc1C(=O)OCCCCCC,inactive
3,O=C(O)C(F)(F)C(F)(F)C(F)(F)C(F)(F)C(F)(F)C(F)(F)C(F)(F)C(F)(F)C(F)(F)F,inactive

# Read-out: not listed separately
# Test: CEETOX_H295R_CORTIC_noMTC: CeeTox H295R High-throughput Steroidogenesis Assay for Corticosterone (CORTIC), maximum tolerated concentration (MTC) filtered results only (AID 2283917; active = hit-call score of the fitted dose curve at least 0.9, where 1 is the maximum; inactive = score below 0.9)
# Details: actives raise or lower the signal
# In short: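 Forskolin-stimulated (10 uM, 48 h) H295R cells are dosed 48 h with chemical in DMSO (0.1% final); corticosterone change is quantified by HPLC-MS/MS and fitted bidirectionally against DMSO, unfiltered for MTT-derived MTC.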
row,Structure (SMILES),outcome
1,Oc1c(Cl)c(Cl)c(Cl)c(Cl)c1Cl,inactive
2,CCCCCCOC(=O)c1ccccc1C(=O)OCCCCCC,inactive
3,O=C(O)C(F)(F)C(F)(F)C(F)(F)C(F)(F)C(F)(F)C(F)(F)C(F)(F)C(F)(F)C(F)(F)F,inactive

# Read-out: not listed separately
# Test: CEETOX_H295R_DOC_noMTC: CeeTox H295R High-throughput Steroidogenesis Assay for DOC, maximum tolerated concentration (MTC) filtered results only (AID 2283918; active = hit-call score of the fitted dose curve at least 0.9, where 1 is the maximum; inactive = score below 0.9)
# Details: actives raise or lower the signal
# In short: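 H295R cells prestimulated 48 h with 10 uM forskolin, then exposed 48 h to test chemical (0.1% DMSO final). Medium 11-deoxycorticosterone extracted with MTBE, quantified by HPLC-MS/MS; bidirectional fit versus DMSO, concentrations not MTC-filtered.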
row,Structure (SMILES),outcome
1,Oc1c(Cl)c(Cl)c(Cl)c(Cl)c1Cl,inactive
2,CCCCCCOC(=O)c1ccccc1C(=O)OCCCCCC,inactive
3,O=C(O)C(F)(F)C(F)(F)C(F)(F)C(F)(F)C(F)(F)C(F)(F)C(F)(F)C(F)(F)C(F)(F)F,inactive

# Read-out: not listed separately
# Test: CEETOX_H295R_PROG_noMTC: CeeTox H295R High-throughput Steroidogenesis Assay for Progesterone (PROG), maximum tolerated concentration (MTC) filtered results only (AID 2283920; active = hit-call score of the fitted dose curve at least 0.9, where 1 is the maximum; inactive = score below 0.9)
# Details: actives raise or lower the signal
# In short: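 Progesterone synthesis in the human adrenal line H295R is measured by HPLC-MS/MS after 48 h chemical exposure following 48 h forskolin (10 uM) stimulation. Activity in either direction is fitted relative to DMSO.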
row,Structure (SMILES),outcome
1,Oc1c(Cl)c(Cl)c(Cl)c(Cl)c1Cl,inactive
2,O=C(O)C(F)(F)C(F)(F)C(F)(F)C(F)(F)C(F)(F)C(F)(F)C(F)(F)C(F)(F)C(F)(F)F,inactive
3,CCCCCCCCOC(=O)c1ccccc1C(=O)OCCCCCCCC,inactive

# Biological target: PGR (gene 5241) (UniProt P06401)
# Sequence (P06401 whole entry, looked up): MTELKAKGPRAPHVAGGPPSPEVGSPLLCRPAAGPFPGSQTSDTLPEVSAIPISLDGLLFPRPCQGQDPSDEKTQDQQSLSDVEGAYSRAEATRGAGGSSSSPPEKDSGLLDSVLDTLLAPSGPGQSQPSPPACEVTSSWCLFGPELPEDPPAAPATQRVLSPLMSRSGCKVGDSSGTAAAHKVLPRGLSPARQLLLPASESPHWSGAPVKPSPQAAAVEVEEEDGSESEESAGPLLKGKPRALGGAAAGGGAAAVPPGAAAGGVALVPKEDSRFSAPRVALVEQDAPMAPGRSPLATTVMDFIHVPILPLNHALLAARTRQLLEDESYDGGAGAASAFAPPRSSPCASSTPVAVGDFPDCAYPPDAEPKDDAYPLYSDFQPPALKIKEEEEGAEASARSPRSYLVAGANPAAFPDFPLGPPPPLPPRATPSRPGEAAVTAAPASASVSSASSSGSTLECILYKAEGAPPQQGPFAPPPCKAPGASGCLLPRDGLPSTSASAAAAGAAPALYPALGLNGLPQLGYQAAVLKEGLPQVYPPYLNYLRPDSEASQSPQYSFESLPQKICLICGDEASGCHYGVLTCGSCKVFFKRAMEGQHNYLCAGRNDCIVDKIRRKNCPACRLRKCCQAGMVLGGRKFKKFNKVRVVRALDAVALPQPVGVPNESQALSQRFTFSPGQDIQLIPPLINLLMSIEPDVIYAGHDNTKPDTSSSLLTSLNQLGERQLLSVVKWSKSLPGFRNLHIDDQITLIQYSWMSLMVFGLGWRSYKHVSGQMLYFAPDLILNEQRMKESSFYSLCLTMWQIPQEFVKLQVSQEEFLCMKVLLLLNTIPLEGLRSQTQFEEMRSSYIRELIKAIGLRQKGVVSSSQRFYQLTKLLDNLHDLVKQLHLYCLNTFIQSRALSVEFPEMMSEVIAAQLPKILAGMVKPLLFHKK
# Test: TOX21_PR_BLA_Followup_Agonist_ratio: Tox21 HEK293 Progesterone Receptor (PR) Agonism Beta-lactamase Follow-Up Assay, Ratio (AID 2283933)
# Details: not given
# In short: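 Cells were seeded and held 6 hr before compound addition, exposed for 16 hr at 37C, then given FRET substrate for 2 hr at room temperature. Agonism was scored from the blue/green substrate cleavage ratio against DMSO controls.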
Structure (SMILES),AC50,outcome
CCC(=O)O[C@H]1CC[C@H]2[C@@H]3CCC4=CC(=O)CC[C@]4(C)[C@H]3CC[C@]12C,12 µM (active),–
CC(C)(O)C(=O)Nc1ccc([N+](=O)[O-])c(C(F)(F)F)c1,–,inactive
N#Cc1ccc(N(CC(N)=O)CC(F)(F)F)cc1C(F)(F)F,–,inactive

# Biological target: PGR (gene 5241) (UniProt P06401)
# Test: TOX21_PR_BLA_Followup_Antagonist_ratio: Tox21 HEK293 Progesterone Receptor (PR) Antagonism Beta-lactamase Follow-Up Assay, Ratio (AID 2283934);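 also: PR-UAS-bla HEK293T cells stimulated with 1 nM R5020 agonist for 16 hr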
# Details: not given
# In short: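 Cells are plated, rested 6 hr, then dosed with test compound in DMSO and challenged with 1 nM promegestone. After 16 hr incubation, substrate loading for 2 h at room temperature precedes fluorescence reading; viability is measured in the same wells.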
Structure (SMILES),AC50,outcome
CC(C)(c1ccccc1)c1ccc(O)cc1,32.7 µM (active),–
Clc1ccc(C(c2ccccc2Cl)C(Cl)(Cl)Cl)cc1 (stereo unspecified),12.7 µM (active),–
CCCCCCCCCc1ccc(O)cc1,68.3 µM (active),–
CCC(=O)O[C@H]1CC[C@H]2[C@@H]3CCC4=CC(=O)CC[C@]4(C)[C@H]3CC[C@]12C,–,inactive
ClC(Cl)=C(c1ccc(Cl)cc1)c1ccc(Cl)cc1,24.9 µM (active),–
Oc1ccc(C(c2ccc(O)cc2)(C(F)(F)F)C(F)(F)F)cc1,53.5 µM (active),–
ClC1=C(Cl)[C@]2(Cl)[C@@H]3[C@@H]4C[C@@H]([C@H]5O[C@@H]45)[C@@H]3[C@@]1(Cl)C2(Cl)Cl,20.3 µM (active),–
C[C@]12CCC(=O)C=C1CC[C@@H]1[C@@H]2CC[C@@]2(C)[C@H]1CC[C@]2(C)O,–,inactive
C[C@]12CCC(=O)C=C1CC[C@@H]1[C@@H]2CC[C@]2(C)C(=O)CC[C@@H]12,9.75 µM (active),–
N#Cc1ccc(N(CC(N)=O)CC(F)(F)F)cc1C(F)(F)F,46.1 µM (active),–

# System: not listed separately
# Test: TOX21_PR_BLA_Followup_Agonist_viability: Viability Assessment in the Tox21 HEK293 Progesterone Receptor (PR) Agonism Beta-lactamase Follow-Up Assay (AID 2283935);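 also: signal loss means lower viability so actives are cytotoxic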
# Details: not given
# In short: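 Cells were plated in medium with 2% charcoal-stripped FBS and rested 6 hr. Compounds in DMSO were then added for 16 hr at 37C, followed by the FRET substrate step and CellTiter-Glo luminescence after 30 min.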
Structure (SMILES),outcome,AC50
COc1ccc(O)c(C(C)(C)C)c1,inactive,–
CC(C)(c1ccccc1)c1ccc(O)cc1,inactive,–
Clc1ccc(C(c2ccccc2Cl)C(Cl)(Cl)Cl)cc1 (stereo unspecified),–,46.1 µM (active)
CCCCCCCCCc1ccc(O)cc1,inactive,–
CCC(=O)O[C@H]1CC[C@H]2[C@@H]3CCC4=CC(=O)CC[C@]4(C)[C@H]3CC[C@]12C,inactive,–
ClC(Cl)=C(c1ccc(Cl)cc1)c1ccc(Cl)cc1,inactive,–
Oc1ccc(C(c2ccc(O)cc2)(C(F)(F)F)C(F)(F)F)cc1,inactive,–
ClC1=C(Cl)[C@]2(Cl)[C@@H]3[C@@H]4C[C@@H]([C@H]5O[C@@H]45)[C@@H]3[C@@]1(Cl)C2(Cl)Cl,inactive,–
C[C@]12CCC(=O)C=C1CC[C@@H]1[C@@H]2CC[C@@]2(C)[C@H]1CC[C@]2(C)O,inactive,–
C[C@]12CCC(=O)C=C1CC[C@@H]1[C@@H]2CC[C@]2(C)C(=O)CC[C@@H]12,inactive,–

# System: not listed separately
# Test: TOX21_PR_BLA_Followup_Antagonist_viability: Viability Assessment in the Tox21 HEK293 Progesterone Receptor (PR) Antagonism Beta-lactamase Follow-Up Assay (AID 2283936);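 also: cells exposed to compound with R5020 agonist for 16 h; hits lower the luminescence signal meaning cytotoxicity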
# Details: not given
# In short: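 PR-UAS-bla HEK293T cells in medium with 2% charcoal-stripped FBS were treated with compounds plus R5020 for 16 hr at 37C. After the beta-lactamase read, CellTiter-Glo was added to the same wells and luminescence read after 30 min at room temperature.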
row,Structure (SMILES),outcome
1,COc1ccc(O)c(C(C)(C)C)c1,inactive
2,CC(C)(c1ccccc1)c1ccc(O)cc1,inactive
3,CCCCCCCCCc1ccc(O)cc1,inactive
4,CCC(=O)O[C@H]1CC[C@H]2[C@@H]3CCC4=CC(=O)CC[C@]4(C)[C@H]3CC[C@]12C,inactive
5,ClC(Cl)=C(c1ccc(Cl)cc1)c1ccc(Cl)cc1,inactive
6,Oc1ccc(C(c2ccc(O)cc2)(C(F)(F)F)C(F)(F)F)cc1,inactive
7,ClC1=C(Cl)[C@]2(Cl)[C@@H]3[C@@H]4C[C@@H]([C@H]5O[C@@H]45)[C@@H]3[C@@]1(Cl)C2(Cl)Cl,inactive
8,C[C@]12CCC(=O)C=C1CC[C@@H]1[C@@H]2CC[C@@]2(C)[C@H]1CC[C@]2(C)O,inactive
9,C[C@]12CCC(=O)C=C1CC[C@@H]1[C@@H]2CC[C@]2(C)C(=O)CC[C@@H]12,inactive
10,N#Cc1ccc(N(CC(N)=O)CC(F)(F)F)cc1C(F)(F)F,inactive
